From PubChem BioAssay (NCATS)
Inconclusive results are not listed. Where a call stands in place of a potency, no number is given. Activity calls are given as the source filed them. Calls come from the whole dose curve; as a rule, active = well fitted curve in the direction sought with a large enough effect; inconclusive = small, poorly fitted or top-dose-only effect, or another doubt; inactive = no such curve, though single readings can be large; an effect the other way counts as inactive or inconclusive.

Target: Transient receptor potential cation channel subfamily V member 1 (Homo sapiens) (UniProt Q8NER1)
Assay: HTS Assay for Compounds that Act as Enhancers of the Vanilloid Receptor 1 (AID 488979)
Conditions: TRPV1-expressing cells, enhancer of channel activity; series mostly up to 41.7 µM
Summary of the method: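 Calcium influx kinetics via Fluo-8 (480/520 nm) in TRPV1-expressing cells, 2000/well cultured overnight at 35.5C. Compound-alone read 3 min (agonist phase), followed by EC20 capsaicin challenge for 2 min (enhancer phase).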

Sequence of Transient receptor potential cation channel subfamily V member 1 (Homo sapiens) (Q8NER1 whole entry, looked up): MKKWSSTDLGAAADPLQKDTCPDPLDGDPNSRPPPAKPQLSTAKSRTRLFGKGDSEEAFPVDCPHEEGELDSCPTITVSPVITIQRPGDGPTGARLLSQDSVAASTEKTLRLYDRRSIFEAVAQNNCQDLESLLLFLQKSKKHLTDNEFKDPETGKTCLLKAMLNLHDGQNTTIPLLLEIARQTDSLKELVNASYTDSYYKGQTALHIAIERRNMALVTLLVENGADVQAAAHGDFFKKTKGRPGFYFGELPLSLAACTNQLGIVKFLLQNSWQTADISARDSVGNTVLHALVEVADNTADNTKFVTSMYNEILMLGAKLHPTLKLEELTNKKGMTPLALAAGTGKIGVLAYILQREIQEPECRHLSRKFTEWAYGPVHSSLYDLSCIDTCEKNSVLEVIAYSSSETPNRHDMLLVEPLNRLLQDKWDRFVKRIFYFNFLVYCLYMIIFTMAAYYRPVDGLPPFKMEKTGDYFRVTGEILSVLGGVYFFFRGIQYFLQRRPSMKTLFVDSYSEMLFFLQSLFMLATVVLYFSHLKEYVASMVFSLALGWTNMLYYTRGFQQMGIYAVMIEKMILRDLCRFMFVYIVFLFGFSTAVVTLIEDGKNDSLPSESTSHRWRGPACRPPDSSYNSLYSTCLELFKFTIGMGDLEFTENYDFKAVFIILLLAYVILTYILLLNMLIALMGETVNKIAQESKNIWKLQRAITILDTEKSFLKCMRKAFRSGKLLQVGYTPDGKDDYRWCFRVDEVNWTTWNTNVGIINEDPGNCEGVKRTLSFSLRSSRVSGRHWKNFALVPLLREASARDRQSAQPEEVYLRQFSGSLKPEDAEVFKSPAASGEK

SMILES | outcome
C[C@]12Cc3cn4c(nc3C=C1CCC1C2CC[C@@]2(C)[C@H]1CC[C@@]2(O)C#N)nc1ccccc14 (stereo partly drawn) | inactive
CCCN1CC[C@@H]2c3cc(O)ccc3CC[C@@H]21 | inactive
O=[N+]([O-])c1cc(O)c(O)c([N+](=O)[O-])c1 | inactive
CC(N)[C@H](O)c1ccc(O)c(O)c1 (stereo partly drawn) | inactive
OCc1cnc[nH]1 | inactive
NC(Cc1ccc(N(CCCl)CCCl)cc1)C(=O)O (stereo not drawn) | inactive
Cc1o[nH]c(=O)c1CC(N)C(=O)O (stereo not drawn) | inactive
NC(=O)COc1c(F)cc(SCCNS(=O)(=O)c2ccccc2)cc1F | inactive
Cc1c2ccncc2c(C)c2c1[nH]c1ccccc12 | inactive
CN1CC[C@@]2(C)c3cc(O)ccc3N(C)C12 (stereo partly drawn) | inactive
CCCN(CCC)C1Cc2cc(OC)c(OC)cc2C1 | inactive
NC(N)=Nc1ccc2[nH]c3c(c2c1)C[C@@]1(O)[C@H]2Cc4ccc(O)c5c4[C@@]1(CCN2CC1CC1)[C@H]3O5 | inactive
CC(N)c1cccc(Cl)c1Cl (stereo not drawn) | inactive
C=CCN1CC[C@]23c4c5ccc(O)c4O[C@H]2/C(=N/NC(=O)c2ccccc2)CC[C@@]3(O)[C@H]1C5 | inactive
CCS(=O)(=O)Nc1cccc(C(=C2CCCCC2)c2cnc[nH]2)c1 | inactive
NCC(CP(=O)(O)O)c1ccc(Cl)cc1 (stereo not drawn) | inactive
COc1ccc2[nH]c3c(c2c1)CCNC3 | inactive
N[C@@H](Cn1oc(=O)[nH]c1=O)C(=O)O | inactive

Target: Thyrotropin receptor (Homo sapiens) (UniProt P16473)
Assay: qHTS Assay for Antagonists of the Thyroid Stimulating Hormone Receptor (AID 488980)
Conditions: TSHR-expressing cells, cAMP antagonist read-out; series mostly up to 57.5 µM
Summary of the method: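 Inhibition of TSH-stimulated cAMP accumulation was quantified by homogeneous time-resolved FRET in TSHR-transfected HEK293 cells. Agonist: TSH, 4 nM final (EC80).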

Sequence of Thyrotropin receptor (Homo sapiens) (P16473 whole entry, looked up): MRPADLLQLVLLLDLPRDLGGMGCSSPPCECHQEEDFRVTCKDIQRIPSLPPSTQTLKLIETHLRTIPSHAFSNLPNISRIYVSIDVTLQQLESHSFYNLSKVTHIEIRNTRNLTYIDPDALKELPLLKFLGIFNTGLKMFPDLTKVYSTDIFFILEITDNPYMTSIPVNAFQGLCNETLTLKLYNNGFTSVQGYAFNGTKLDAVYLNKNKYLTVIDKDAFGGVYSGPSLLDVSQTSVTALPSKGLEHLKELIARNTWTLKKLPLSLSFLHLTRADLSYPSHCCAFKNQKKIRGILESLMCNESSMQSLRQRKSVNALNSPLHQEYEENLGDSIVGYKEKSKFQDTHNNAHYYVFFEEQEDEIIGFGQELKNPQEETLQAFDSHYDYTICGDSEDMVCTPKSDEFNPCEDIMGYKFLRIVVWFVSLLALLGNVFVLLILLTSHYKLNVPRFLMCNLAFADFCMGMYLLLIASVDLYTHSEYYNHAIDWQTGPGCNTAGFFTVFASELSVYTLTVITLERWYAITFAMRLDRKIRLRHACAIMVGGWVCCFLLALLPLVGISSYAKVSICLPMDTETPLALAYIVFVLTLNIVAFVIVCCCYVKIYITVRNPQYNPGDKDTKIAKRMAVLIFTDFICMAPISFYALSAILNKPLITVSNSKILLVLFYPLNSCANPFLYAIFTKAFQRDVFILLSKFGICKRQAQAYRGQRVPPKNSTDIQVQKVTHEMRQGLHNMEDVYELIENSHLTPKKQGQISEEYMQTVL

SMILES | outcome
CCCn1c(C)c(C(=O)c2ccc3ccccc3c2)c2ccccc21 | inactive
CC1(C(=O)O)C2CCC(O2)C1(C)C(=O)O (stereo not drawn) | inactive
NC(=O)c1ccc(OCC(O)CN2CC=C(c3ccc(F)cc3)CC2)cc1 (stereo not drawn) | inactive
COc1ccc2c(c1)/C(=C/c1cnc[nH]1)C(=O)N2 | inactive
OC1CCCCC1N1CCC(c2ccccc2)CC1 (stereo not drawn) | inactive
NCCc1ccc(S(=O)(=O)F)cc1 | inactive
COc1ccc(CNC(=O)/C=C/c2ccc3[nH]cc(CCN(C)C)c3c2)cc1 | inactive
CCCCCCC(C)(C)c1ccc([C@@H]2C[C@H](O)CC[C@H]2CCCO)c(O)c1 | inactive
NC(CCCCCP(=O)(O)O)C(=O)O (stereo not drawn) | inactive
c1ccc2c(c1)[I+]c1ccccc1-2 | inactive
Nc1ccc(CCN2CCN(c3cccc(C(F)(F)F)c3)CC2)cc1 | inactive
N[C@@H](CCl)C(=O)O | inactive
C#CCN[C@H](C)Cc1ccccc1 | inactive
O=C1C=CC(=O)C=C1 | inactive
NNC(N)=O | inactive
CC(=O)NBr | inactive
CC(=O)c1c(O)c(C)c(O)c(Cc2c(O)c3c(c(C(=O)/C=C/c4ccccc4)c2O)OC(C)(C)C=C3)c1O | inactive
CCCn1c(=O)c2[nH]c(C3CCCC3)nc2n(CCCOC(=O)c2ccc(S(=O)(=O)F)cc2)c1=O | inactive
O=S1(=O)N(CCN2CC=C(c3c[nH]c4cc(F)ccc34)CC2)c2cccc3c2N1CCC3 | inactive
O=[N+]([O-])c1ccc2nc(N3CCNCC3)ccc2c1 | inactive
CN1C2CCC1CC(OC(c1ccccc1)c1ccccc1N)C2 (stereo not drawn) | inactive

Target: D(1A) dopamine receptor (Homo sapiens) (UniProt P21728)
Assay: HTS Assay for Allosteric Agonists of the Human D1 Dopamine Receptor: Primary Screen for Agonists (AID 488981); note: potency is the fitted concentration of half-maximal effect
Conditions: Inducible HEK293 T-REx D1 cells, calcium-flux fluorescence, 180 s kinetic; series mostly up to 41.8 µM
Summary of the method: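 Calcium flux in an inducible, force-coupled HEK293 Trex D1 line (overnight at 30 C): agonist mode is the 180 s kinetic read after compound; potentiator mode is the following 180 s read after dopamine at EC20.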

Sequence of D(1A) dopamine receptor (Homo sapiens) (P21728 whole entry, looked up): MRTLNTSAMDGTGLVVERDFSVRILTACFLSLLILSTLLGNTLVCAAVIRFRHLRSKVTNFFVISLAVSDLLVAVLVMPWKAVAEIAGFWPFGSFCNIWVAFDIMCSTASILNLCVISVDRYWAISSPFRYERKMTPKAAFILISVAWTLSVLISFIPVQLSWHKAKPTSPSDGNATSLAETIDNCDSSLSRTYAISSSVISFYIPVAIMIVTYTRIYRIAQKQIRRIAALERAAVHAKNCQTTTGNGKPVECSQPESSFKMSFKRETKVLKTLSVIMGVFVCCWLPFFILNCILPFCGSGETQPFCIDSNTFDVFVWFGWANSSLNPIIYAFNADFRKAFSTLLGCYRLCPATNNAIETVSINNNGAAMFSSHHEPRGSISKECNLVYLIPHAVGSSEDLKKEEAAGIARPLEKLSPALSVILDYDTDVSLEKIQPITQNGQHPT

SMILES | Potency
CCCn1c(C)c(C(=O)c2ccc3ccccc3c2)c2ccccc21 | inactive
C[C@]12Cc3cn4c(nc3C=C1CCC1C2CC[C@@]2(C)[C@H]1CC[C@@]2(O)C#N)nc1ccccc14 (stereo partly drawn) | inactive
CCCN1CC[C@@H]2c3cc(O)ccc3CC[C@@H]21 | inactive
CC1(C(=O)O)C2CCC(O2)C1(C)C(=O)O (stereo not drawn) | inactive
NC(=O)c1ccc(OCC(O)CN2CC=C(c3ccc(F)cc3)CC2)cc1 (stereo not drawn) | inactive
COc1ccc2c(c1)/C(=C/c1cnc[nH]1)C(=O)N2 | inactive
O=[N+]([O-])c1cc(O)c(O)c([N+](=O)[O-])c1 | inactive
OC1CCCCC1N1CCC(c2ccccc2)CC1 (stereo not drawn) | inactive
CC(N)[C@H](O)c1ccc(O)c(O)c1 (stereo partly drawn) | inactive
OCc1cnc[nH]1 | inactive
NCCc1ccc(S(=O)(=O)F)cc1 | inactive
COc1ccc(CNC(=O)/C=C/c2ccc3[nH]cc(CCN(C)C)c3c2)cc1 | inactive
CCCCCCC(C)(C)c1ccc([C@@H]2C[C@H](O)CC[C@H]2CCCO)c(O)c1 | inactive
NC(CCCCCP(=O)(O)O)C(=O)O (stereo not drawn) | inactive
c1ccc2c(c1)[I+]c1ccccc1-2 | inactive
Nc1ccc(CCN2CCN(c3cccc(C(F)(F)F)c3)CC2)cc1 | inactive
N[C@@H](CCl)C(=O)O | inactive
NC(Cc1ccc(N(CCCl)CCCl)cc1)C(=O)O (stereo not drawn) | inactive
Cc1o[nH]c(=O)c1CC(N)C(=O)O (stereo not drawn) | inactive
C#CCN[C@H](C)Cc1ccccc1 | inactive

SMILES | Potency
O=C1C=CC(=O)C=C1 | inactive
NC(=O)COc1c(F)cc(SCCNS(=O)(=O)c2ccccc2)cc1F | inactive
NNC(N)=O | inactive
Cc1c2ccncc2c(C)c2c1[nH]c1ccccc12 | 10 µM (active)
CC(=O)NBr | inactive
CN1CC[C@@]2(C)c3cc(O)ccc3N(C)C12 (stereo partly drawn) | inactive
CCCN(CCC)C1Cc2cc(OC)c(OC)cc2C1 | inactive
CC(=O)c1c(O)c(C)c(O)c(Cc2c(O)c3c(c(C(=O)/C=C/c4ccccc4)c2O)OC(C)(C)C=C3)c1O | inactive
CCCn1c(=O)c2[nH]c(C3CCCC3)nc2n(CCCOC(=O)c2ccc(S(=O)(=O)F)cc2)c1=O | inactive
NC(N)=Nc1ccc2[nH]c3c(c2c1)C[C@@]1(O)[C@H]2Cc4ccc(O)c5c4[C@@]1(CCN2CC1CC1)[C@H]3O5 | inactive
O=S1(=O)N(CCN2CC=C(c3c[nH]c4cc(F)ccc34)CC2)c2cccc3c2N1CCC3 | inactive
CC(N)c1cccc(Cl)c1Cl (stereo not drawn) | inactive
C=CCN1CC[C@]23c4c5ccc(O)c4O[C@H]2/C(=N/NC(=O)c2ccccc2)CC[C@@]3(O)[C@H]1C5 | inactive
CCS(=O)(=O)Nc1cccc(C(=C2CCCCC2)c2cnc[nH]2)c1 | inactive
O=[N+]([O-])c1ccc2nc(N3CCNCC3)ccc2c1 | inactive
NCC(CP(=O)(O)O)c1ccc(Cl)cc1 (stereo not drawn) | inactive
COc1ccc2[nH]c3c(c2c1)CCNC3 | inactive
N[C@@H](Cn1oc(=O)[nH]c1=O)C(=O)O | inactive
CN1C2CCC1CC(OC(c1ccccc1)c1ccccc1N)C2 (stereo not drawn) | inactive
